IL-1B inflam inh – inflammasome signaling inhibition, IL-1 beta readout | THP-1 LPS/ATP IL-1B secretion, AlphaLISA, 16 h; hits give low values | activity change, % at 57.5 µM | 360,000 compounds, 4.7% hits | AID 743279; in the data active = activity change below about -50%; inconclusive = mostly about -30% to -49%
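THP-1 cells pretreated 1 hr with compounds (up to 57.5 uM final), then stimulated with LPS (250 ng/mL final) plus ATP (1.25 mM final); secreted IL-1B measured by AlphaLISA after 16 hr, decreased signal indicating inhibition.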
TDP1 cell CPT – growth inhibition of DT40 Tdp1-/-;hTDP1 cells with camptothecin (screen for TDP1 inhibitors). chicken DT40 Tdp1-/-;hTDP1 cells + 20 nM CPT, ATP luminescence, 48 h. Potency, µM (top dose mostly 46.2 µM), for the others: top-dose activity change, negative = growth inhibition, most hits filed as inhibitors. 420,000 compounds, 12% hits. AID 686979; note: potency is the fitted concentration of half-maximal effect; nearly all actives have a fitted effect of over 55% in size
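Cell growth measured by CellTiter-Glo luminescence after a minimum 48 h, 37 C compound exposure with 20 nM CPT in Tdp1-knockout DT40 cells stably expressing hTDP1, seeded 400/well; qHTS titration format.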
HT1080NT lethal – kills 2HG-producing HT-1080-NT fibrosarcoma cells; Potency, µM (titrated, usually from 46.1 µM), without a hit: at the top dose activity, negative = less viability, usual class: cytotoxic; HT-1080-NT fibrosarcoma viability, CellTiter-Glo ATP luminescence, 48 h; 360,000 compounds, 1.6% hits;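 note: NT is the 2HG producing partner of a matched IDH1 knockdown line; potency is the fitted concentration of half-maximal effect; 0% = DMSO-treated cells and -100% = media-only wells without cells; nearly all actives have a fitted effect of over 55% in size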
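Viability of the 2HG-overproducing fibrosarcoma line after 48 hours of compound exposure at 37 degrees C was determined by luminescence with CellTiter-Glo, and concentration-effect curves were then fitted and categorized.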
HT1080 IDH1KD tx – HT-1080 IDH1 knockdown cell toxicity (counter line); HT-1080 IDH1 knockdown viability, ATP luminescence, 48 h; 360,000 compounds, 2% hits; Potency, µM (doses to about 46.1 µM), for the others: at the highest dose activity, negative = toxicity, hits mostly cytotoxic;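 note: potency is the fitted concentration of half-maximal effect; 0% = DMSO wells and -100% = cell-free medium wells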
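Viability of IDH1-knockdown HT-1080 fibrosarcoma cells was assessed by CellTiter-Glo after 48 h at 37 °C with titrated compound; concentration-effect curves were classified by fit quality and response size.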
ELG1 DNA repair – blocks ELG1-dependent DNA repair in HEK293T cells; HEK293T ELG1-luciferase reporter, luminescence, 16 h; DNA damage induced by 5-fluorouridine; AID 504467; Potency, µM (top dose mostly 46.1 µM), for the others: at the top dose activity change, negative = inhibition, actives largely listed as inhibitors; 330,000 compounds, 2.3% hits; note: potency is the fitted concentration of half-maximal effect; nearly all actives have a fitted effect of over 55% in size
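In this reporter screen, reduction of luminescence relative to DMSO vehicle indicated activity. Compounds and 5-fluorouridine were added together to 2,000 cells per well, incubated for 16 hr at 37 °C, then developed with ONE-Glo.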
DT40 TDP1 no CPT – qHTS for Inhibitors of human tyrosyl-DNA phosphodiesterase 1 (TDP1): qHTS in cells in absence of CPT | Potency, µM (highest dose often 46.2 µM), inactives show at the top dose activity change, negative = growth inhibition, most hits filed as inhibitors | DT40 Tdp1-/- hTDP1 cells, no CPT, ATP luminescence, 48 h | 420,000 compounds, 15% hits; note: potency is the fitted concentration of half-maximal effect; nearly all actives have a fitted effect of over 55% in size
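Growth kinetics read by CellTiter-Glo luminescence after ≥48 hr at 37 °C. Cells: DT40 Tdp1-/- stably carrying human TDP1, 400 per well, compound exposure in the absence of CPT (DMSO vehicle).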
* hit, by the source's call; [ ] = dose if it differs, or a comment. Only some compounds are listed: those with a hit (about 19% of all), similar ones and a draw of the others. Unless noted, calls come from the whole dose curve; as a rule, active = well fitted curve in the direction sought with a large enough effect; inconclusive = small, poorly fitted or top-dose-only effect, or another doubt; inactive = no such curve, though single readings can be large; an effect the other way counts as inactive or inconclusive. Unless noted, % is set by controls: 0 for no effect and ±100 for the full control effect.

c1ccc(CNc2ncnc3sccc23)cc1 was read as IL-1B inflam inh 13, TDP1 cell CPT 8.2µM*, HT1080NT lethal inconclusive, HT1080 IDH1KD tx inconclusive, ELG1 DNA repair -11% and DT40 TDP1 no CPT 7.3µM*.
`O=C(Nc1nc(-c2ccccn2)cs1)c1cccc(S(=O)(=O)N2CCOCC2)c1` gave IL-1B inflam inh 119, TDP1 cell CPT 4.1µM*, HT1080NT lethal -23%, HT1080 IDH1KD tx inconclusive, ELG1 DNA repair 4% and DT40 TDP1 no CPT 2.9µM*.
Cc1ccc(C)c(Nc2c([N+](=O)[O-])c(=O)oc3ccccc23)c1 was read as IL-1B inflam inh -58*, TDP1 cell CPT 23µM*, HT1080NT lethal -24%, HT1080 IDH1KD tx -26%, ELG1 DNA repair 21µM* and DT40 TDP1 no CPT 10µM*.
Screening COc1ccccc1/C=C(/C(=O)OCC(=O)N(C)Cc1ccccc1)c1ccccc1 returned IL-1B inflam inh -11, TDP1 cell CPT inconclusive, HT1080NT lethal -9%, HT1080 IDH1KD tx -6%, ELG1 DNA repair -17% and DT40 TDP1 no CPT 13µM*.
CN1CCN(c2nc(-c3cccs3)nc3ccccc23)CC1 was read as IL-1B inflam inh -59*, TDP1 cell CPT inconclusive, HT1080NT lethal inconclusive, HT1080 IDH1KD tx -22%, ELG1 DNA repair -16% and DT40 TDP1 no CPT inconclusive.
For Cc1ccc(C(C)C)c(OCc2ccc(C(=O)N/N=C/c3ccc(O)c(O)c3)cc2)c1 the results were IL-1B inflam inh -100*, TDP1 cell CPT 2.3µM*, HT1080NT lethal -26%, HT1080 IDH1KD tx inconclusive, ELG1 DNA repair inconclusive and DT40 TDP1 no CPT 2.1µM*.
For COCC1CCN(C(=O)c2cc(COc3ccc(OC)c4ccccc34)on2)C1 (centres undefined) the results were IL-1B inflam inh -20, TDP1 cell CPT inconclusive, HT1080NT lethal 0%, HT1080 IDH1KD tx -2% and DT40 TDP1 no CPT inconclusive.
O=C(/C=C/c1ccccc1)N1CCOCC1 was read as IL-1B inflam inh -1, TDP1 cell CPT -3%, HT1080NT lethal 2%, HT1080 IDH1KD tx 5%, ELG1 DNA repair inconclusive and DT40 TDP1 no CPT 13%.
Screening CC(C)n1c(CNC(=O)c2ccccc2F)nnc1SCC(=O)c1ccc(F)cc1 returned IL-1B inflam inh 22, TDP1 cell CPT 6%, HT1080NT lethal -1%, HT1080 IDH1KD tx 8% and DT40 TDP1 no CPT -20%.
For Cc1ccc(S(=O)(=O)N2CCC3(CC2)OCCN3S(=O)(=O)c2c(C)cc(C)cc2C)cc1 the results were IL-1B inflam inh 28, TDP1 cell CPT 26µM*, HT1080NT lethal 11%, HT1080 IDH1KD tx -1%, ELG1 DNA repair -13% and DT40 TDP1 no CPT 16µM*.
`CCN(CC(=O)Nc1ccccc1OC)Cc1csc(CC(=O)Nc2ccc(C)cc2)n1` gave IL-1B inflam inh -23, TDP1 cell CPT 26µM*, HT1080NT lethal -17%, HT1080 IDH1KD tx -8%, ELG1 DNA repair 9.2µM* and DT40 TDP1 no CPT 16µM*.
Screening CCN(c1ccc(OC)cc1)S(=O)(=O)c1ccc2[nH]c(=O)ccc2c1 returned TDP1 cell CPT -15% and DT40 TDP1 no CPT inconclusive.
Screening Cc1ccc(CNC(=O)C(=O)NCC2CCCN2S(=O)(=O)c2cc(C)ccc2C)cc1 (centres undefined) returned IL-1B inflam inh -10, TDP1 cell CPT -7%, HT1080NT lethal -20%, HT1080 IDH1KD tx -14%, ELG1 DNA repair inconclusive and DT40 TDP1 no CPT inconclusive.
`C=CC[n+]1ccc2ccccc2c1C` gave IL-1B inflam inh -2, TDP1 cell CPT -11%, HT1080NT lethal 6%, HT1080 IDH1KD tx 15%, ELG1 DNA repair -20% and DT40 TDP1 no CPT -13%.
Screening Cc1ccc(C)c(Cn2nnc3c(=O)[nH]c(C4CCN(S(=O)(=O)c5ccc(S(=O)(=O)N(C)C)cc5)CC4)nc32)c1 returned IL-1B inflam inh inconclusive, TDP1 cell CPT 18µM*, HT1080NT lethal -11%, HT1080 IDH1KD tx 0%, ELG1 DNA repair -17% and DT40 TDP1 no CPT inconclusive.
Cc1ccc(CSCCNC(=O)CSCc2ccc([N+](=O)[O-])cc2)cc1 was read as IL-1B inflam inh 0, TDP1 cell CPT -29%, HT1080NT lethal -17%, HT1080 IDH1KD tx 3%, ELG1 DNA repair 1% and DT40 TDP1 no CPT inconclusive.
O=C(O)CCC(=O)N1N=C(c2ccc(Br)cc2)CC1c1ccc(Br)cc1 (centres undefined) was read as IL-1B inflam inh -6, TDP1 cell CPT -12%, HT1080NT lethal -8%, HT1080 IDH1KD tx -13%, ELG1 DNA repair -3% and DT40 TDP1 no CPT -16%.
Screening CN(C)c1ccc(/C=C/C(=O)c2ccccc2O)cc1 returned IL-1B inflam inh 3, TDP1 cell CPT inconclusive, HT1080NT lethal 2%, HT1080 IDH1KD tx 13%, ELG1 DNA repair inconclusive and DT40 TDP1 no CPT -23%.
`CC1CCC(C(C)C)C2=C1C(C#N)(C#N)C(C#N)(C#N)C(c1ccccc1)N2` (centres undefined) gave IL-1B inflam inh -86*, TDP1 cell CPT inconclusive, HT1080NT lethal -26%, HT1080 IDH1KD tx 0%[9.24 µM], ELG1 DNA repair inconclusive and DT40 TDP1 no CPT 18µM*.
Screening CC1CN(C(=O)c2ccc(-c3cccc(C(F)(F)F)c3)o2)CC(C)O1 (centres undefined) returned IL-1B inflam inh -56*, TDP1 cell CPT inconclusive, HT1080NT lethal 9%, HT1080 IDH1KD tx -10%, ELG1 DNA repair -6% and DT40 TDP1 no CPT 13µM*.
Screening Cc1nn(-c2ccccc2)c2c1C(c1ccc(Br)s1)C(C#N)=C(N)O2 (centres undefined) returned IL-1B inflam inh 10, TDP1 cell CPT inconclusive, HT1080NT lethal -9%, HT1080 IDH1KD tx -3%, ELG1 DNA repair 6% and DT40 TDP1 no CPT 12µM*.
For CN1C(=O)Cc2cc(S(=O)(=O)CCC(=O)Nc3ccc(Cl)cc3)ccc21 the results were TDP1 cell CPT -27% and DT40 TDP1 no CPT 2%.
Cc1onc(-c2c(F)cccc2Cl)c1C(=O)Nc1nccs1 was read as IL-1B inflam inh 17, TDP1 cell CPT 3%, HT1080NT lethal -22%, HT1080 IDH1KD tx -1%, ELG1 DNA repair inconclusive and DT40 TDP1 no CPT inconclusive.
C[C@@H]1CN(Cc2ccc3c(c2)CN(Cc2cccn2-c2cccnc2)CCO3)C[C@H](C)O1 was read as TDP1 cell CPT -2%[9.04 µM] and DT40 TDP1 no CPT 15µM*.
`COc1cccc(C(=O)Nc2cccnc2)c1` gave IL-1B inflam inh 4, TDP1 cell CPT -26%, HT1080NT lethal 6%, HT1080 IDH1KD tx 5%, ELG1 DNA repair inconclusive and DT40 TDP1 no CPT -18%.
